Reference: the OligoGym collection

target: SYCP2L; assay: pooled miR-30 sensor sort-seq; sequence = guide strand; details: shRNA

Row | Sequence | sensor-assay potency score (higher = more potent)
1 | TTCATCACCGCTTCCTTCGGAA | -0.0578
2 | TTCATGACTTCTTTGTAGCTGA | 0.227
3 | TTGGTCACCAAGTCTGTTGTTT | -0.185
4 | TTCTTTGTAGCTGATAATCATG | -1.28
5 | ATCTTCTATAACACAAATCAGC | -1.67
6 | TTCTATAACACAAATCAGCGAC | -0.297
7 | TTATTGATCTGTCAAGACGGTA | -0.997
8 | TTGATTGTTGTGACTTAGCAAA | -1.27
9 | AATATCTTTATCTTCTCCGTTT | -0.529
10 | TAGGTTTTTCTTCATCTTCTGA | -0.679
11 | TATATAAAAAGTGACACTCTGA | -0.257

target: SYN3; assay: as above; details: shRNA

Row | Sequence | sensor-assay potency score (higher = more potent)
12 | TAGTTGGATCCAATTTTCTGGA | -1.06
13 | TAATCTCTGCCATCCTTGCTGT | -0.283
14 | TTCCACATGCTCTCCAATCAGC | -0.957
15 | TCGATCACCAACAGGATCCTGG | -0.321
16 | TTTCTGGATGCGGATGTCGTAC | -1.02
17 | TTTGGAGACAACAAGGTCGGCC | -0.0801
18 | TTCCACTTTGATCTTTCCCATT | -1.45
19 | TTGTAGACGGAGTAGAGAGAGT | -1.24
20 | TTTGCTGCTGTGGAGATCCGGA | -0.473
21 | TTGGCCTCGTCTTCACTTGGGG | -0.142
22 | TTTTGGAGACAACAAGGTCGGC | -0.766
